The source of these data is PubChem BioAssay AID652023 (National Center for Advancing Translational Sciences (NCATS), 2013).

Each structure is given as a SMILES string. This is one part of the list. Inconclusive results are not listed. Calls of active or inactive are those of the source. Calls come from the whole dose curve; as a rule, active = well fitted inhibition curve with a large enough effect; inconclusive = small, poorly fitted or top-dose-only effect; inactive = flat fitted curve, though single readings scatter.

For this experiment, the target named is Thioredoxin reductase 1, cytoplasmic (Rattus norvegicus) (UniProt O89049). In words: qHTS Assay for Inhibitors of Mammalian Selenoprotein Thioredoxin Reductase 1 (TrxR1): Hit Validation in Primary Screen. The note with it: recombinant TrxR1, NADPH fluorescence consumption, selenite substrate. The source says:
The selenoprotein thioredoxin reductase (TrxR; EC 1.8.1.9) is a FAD containing homodimeric pyridine nucleotide-disulfide oxidoreductase with many cellular roles. Together with NADPH and its prime substrate thioredoxin (Trx), the enzyme forms the core of the Trx system. The mammalian Trx system exerts a wide spectrum of functions including redox regulation, antioxidant defense, regulation of transcription factors as well as support of cell growth and replication. Many of these functions involve the reduction of Trx, which may subsequently reduce a number of different substrates including ribonucleotide reductase, peroxiredoxins or NFkB. […]
Assay protocol: 2 uL of reagents (buffer in column 4 as negative control and 90 nM rTrxR1 in columns 1-3 and 5-48) were dispensed into Greiner black solid-bottom 1,536-well assay plates, followed by 1 uL of NADPH (400 uM final concentration) to each well. […] The plate was immediately transferred to a ViewLux high-throughput CCD imager (PerkinElmer), wherein kinetic measurements of NADPH fluorescence (Ex 340 nm, Em 450 nm) were acquired (8 minute kinetic read). Read 1 was utilized to assess the capacity of a compound to serve as an rTrxR1 substrate, i.e. a decrease in NADPH fluorescence compared to the no-compound background is an indication of a substrate behavior for that particular compound. […]
(Quantitative high-throughput screening tests each substance at several concentrations.)

Sequence of Thioredoxin reductase 1, cytoplasmic (Rattus norvegicus) (O89049 whole entry, looked up): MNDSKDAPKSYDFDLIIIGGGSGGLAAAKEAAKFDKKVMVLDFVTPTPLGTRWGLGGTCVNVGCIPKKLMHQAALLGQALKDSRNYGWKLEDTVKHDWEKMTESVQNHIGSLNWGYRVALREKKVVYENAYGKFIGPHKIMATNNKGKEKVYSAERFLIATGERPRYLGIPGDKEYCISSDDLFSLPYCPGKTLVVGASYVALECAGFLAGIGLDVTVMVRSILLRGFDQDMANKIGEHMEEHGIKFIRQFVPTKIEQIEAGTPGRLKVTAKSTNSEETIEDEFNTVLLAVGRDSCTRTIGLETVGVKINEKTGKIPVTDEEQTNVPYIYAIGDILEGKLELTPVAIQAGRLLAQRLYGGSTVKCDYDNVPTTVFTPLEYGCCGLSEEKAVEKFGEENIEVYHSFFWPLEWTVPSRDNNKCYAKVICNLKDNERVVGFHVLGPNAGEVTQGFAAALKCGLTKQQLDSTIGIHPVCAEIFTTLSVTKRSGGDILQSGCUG

Take `COc1ccc(-c2nc(CS(=O)CC(=O)N3CCC4(CC3)OCCO4)c(C)o2)cc1` (stereo unspecified): the Potency was 7.52 µM (active).
